Hits are enriched below; roughly 6% of the tested compounds scored in any of these assays.
D3 antag: antagonists of human D3 dopamine receptor; P35462; D3R cells, DiscoveRx beta-arrestin luminescence, antagonist mode; hits give low values; max response, negative = inhibition, %; 360,000 tested, 2.5% active; AID 652054; in the data active means max response below about -50%; inconclusive means no clear call, values can overlap the other calls
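Cells expressing the human receptor were seeded at 1500 cells/well, incubated overnight at 37 degrees C in 5% CO2, then exposed to library compounds with dopamine controls for 90 minutes at 37 degrees C before luminescent detection.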
D1 ag: human D1 receptor agonism; 360,000 tested, 1% active; HEK293 T-REx D1 cells, calcium flux, agonist mode; activation, % at 2 µM; P21728; in the data active means activation above about 30%
Target sequence (P21728 whole entry, looked up): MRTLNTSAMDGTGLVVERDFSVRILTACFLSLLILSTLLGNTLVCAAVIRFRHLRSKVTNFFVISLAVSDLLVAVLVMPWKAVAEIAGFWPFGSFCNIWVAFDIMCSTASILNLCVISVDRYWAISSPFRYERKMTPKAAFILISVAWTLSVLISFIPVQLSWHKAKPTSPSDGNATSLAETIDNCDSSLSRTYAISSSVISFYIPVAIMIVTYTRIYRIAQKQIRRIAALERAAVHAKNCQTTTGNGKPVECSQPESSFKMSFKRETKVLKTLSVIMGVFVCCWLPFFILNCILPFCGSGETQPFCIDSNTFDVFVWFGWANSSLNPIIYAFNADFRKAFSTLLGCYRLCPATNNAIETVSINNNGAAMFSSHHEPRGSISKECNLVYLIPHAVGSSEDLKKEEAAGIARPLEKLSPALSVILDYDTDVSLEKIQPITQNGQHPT
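Agonism was scored from calcium flux recorded over 180 s (1 read/s) after pintool compound addition, following a 10-cycle baseline. Cells were inducible force-coupled HEK293 TREx D1, plated overnight at 30 C and loaded with no-wash calcium dye.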
Chronic BCR inh: blocks chronic active B-cell receptor signaling. 340,000 tested, 0.05% active. Potency, µM (series often up to 46.1 µM), actives largely listed as inhibitors. ABC-DLBCL IkBa-CBG/CBR reporter, luminescence ratio, 4 h. AID 493014; active means well fitted inhibition curve with a large enough effect in the signal ratio, with a control signal flat, not every such curve was filed as active; inconclusive means small, poorly fitted or top-dose-only effect, or effect the other way, or a change in a side signal; the % refers to the signal ratio
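TMD8 ABC-DLBCL cells carrying doxycycline-inducible green luciferase fused to IkappaBalpha plus unfused red luciferase were exposed to compounds (up to 46 uM) for 4 hrs at 37C. Activity came from the overlap-corrected green/red luminescence ratio.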
D1 antag: blocks dopamine activation of the human D1 receptor; HEK293 TREx D1 cells, calcium flux, dopamine EC80; hits give low values; 360,000 tested, 3.2% active; activity change, negative = inhibition, % at 10 µM; in the data active means activity change below about -30%
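Using tetracycline-induced force-coupled D1 Hek293 cells and a calcium dye, signals were followed for 180 s after compound, then for 180 s after EC80 dopamine, to detect inhibitors.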
D1 potentiator: human D1 dopamine receptor positive modulation; AID 504651; HEK293 TREx D1 cells, calcium flux, dopamine EC20 potentiation; 360,000 tested, 0.036% active; potentiation, % at 10 µM; P21728; in the data active means potentiation above about 30%
DRD3 agonist: D3 dopamine receptor (human) agonism | max activation, % | 410,000 tested, 0.58% active | P35462 | AID 652048 | D3R DiscoveRx beta-arrestin cells, luminescence, 90 min; in the data active means max activation above about 30%
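Agonist mode: compounds and dopamine controls were applied to plated cells for 90 min at 37 degrees C after an overnight attachment at 1500 cells/well. Luminescent read-out followed 30 - 60 minutes at room temperature with DiscoveRx detection reagent.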
Each line names hits and unclear results; the compound was inactive in the other large screens; ! = not active in a repeat.

CCOC(=O)c1cnn(-c2ccccc2)c1-n1cccc1C(=O)C(=O)Nc1ccc(F)cc1	Chronic BCR inh inconclusive, D1 antag -85.1
COCC(C)N1CCC(Oc2ccc(C(=O)N3CCCC3)cc2)CC1 (configuration not stated)	none
CN(C)CCNC(=O)C12CC3(C)CC(C)(CC(C)(C3)C1)C2	D3 antag -52
CCCCn1c(N)c(N(CC(C)C)C(=O)C2CC(=O)N(c3ccc4c(c3)OCCO4)C2)c(=O)[nH]c1=O (configuration not stated)	D3 antag -55
Clc1ccccc1/C=N/N1CCN(Cc2ccccc2)CC1	none
COC(=O)c1cc2occc2n1Cc1nc(-c2ccccc2)oc1C	none (no result: D3 antag, Chronic BCR inh)
Cc1ccccc1NC(=O)Cc1nc(COC(=O)c2ccc(S(C)(=O)=O)c([N+](=O)[O-])c2)cs1	D3 antag -73, Chronic BCR inh inconclusive, D1 antag -36
O=C(Cn1c(=O)oc2cc(S(=O)(=O)N3CCCC3)ccc21)Nc1ccc(F)cc1F	none (no result: D3 antag, Chronic BCR inh)
Cc1ccn2c(=O)cc(COc3ccc(NC(=O)COc4ccc(C)c(C)c4)cc3)nc2c1	none (no result: D3 antag, Chronic BCR inh)
CCN(CCNC(=O)c1ccc(CSc2nc3ccncc3[nH]2)cc1)c1ccccc1	Chronic BCR inh inconclusive
Cc1ccc(CN2C(=O)C(C)Nc3ncnc(N4CCN(c5ccccn5)CC4)c32)cc1 (configuration not stated)	D3 antag -132
Cc1nc(COc2ccc(C(=O)NCc3ccccc3CN3CCCCC3)cc2)cs1	D1 ag 34, D1 antag -64
CCOc1ccc(NC(=O)Cn2sc3nc(C)cc(C)c3c2=O)cc1	none
Cc1sc(NC(=O)c2ccc(Br)s2)c(C(N)=O)c1C	D3 antag inconclusive, Chronic BCR inh inconclusive, D1 potentiator 31
CCCS(=O)(=O)N1CCCC(C(=O)NCCc2ccc(Cl)cc2)C1 (configuration not stated)	D3 antag -63, D1 antag -31
CCCN1C(=O)C(Cc2nc3ccccc3c(=O)n2-c2ccc(OC)cc2)c2cc(C)ccc21 (configuration not stated)	none (no result: D3 antag, Chronic BCR inh)
Cc1ccc(S(=O)(=O)N2CCC(C(=O)NCCc3ccccn3)CC2)cc1	D1 antag -58
Nc1nc(N)c(N=Nc2ccc(S(N)(=O)=O)cc2)c(=O)[nH]1	D3 antag -54.8, Chronic BCR inh inconclusive
COc1cc(/C=C/C(=O)N2CCCc3ccccc32)cc(OC)c1OC	D1 antag -33
CCC(C(=O)Nc1ccc(S(=O)(=O)N(C)C2CCN(C)CC2)cc1)c1ccccc1 (configuration not stated)	D1 ag 30.3
CC(=O)Nc1ccc(C(=O)Nc2ccc(S(=O)(=O)N3CCOCC3)cc2)cc1	none
CC(C)C[C@H](NC(=O)[C@H](Cc1ccccc1)n1c(=O)[nH]c2ccccc2c1=O)C(=O)N1CCC(C(=O)O)CC1	none
COc1ccc(C)cc1NC(=O)C1CC(=O)N(CCc2ccccc2)C1 (configuration not stated)	DRD3 agonist 40
CC(=O)Nc1ccc(S(=O)(=O)Oc2ccc(/C=N/NC(=O)c3ccc(Cl)cc3)cc2)cc1	D3 antag inconclusive
CC(CN1CCN(C)CC1)OC(=O)c1ccccc1Cl (configuration not stated)	D3 antag -52.2
COc1ccc(NC(=O)CCS(=O)(=O)c2cccc3nonc23)c(OC)c1	D1 antag -45
CNc1ccc(-c2cccc([N+](=O)[O-])c2)cn1	D3 antag -59 (no result: D1 ag, Chronic BCR inh, D1 antag, D1 potentiator)
COC(=O)c1ccc(NC(=O)C2CCN(S(C)(=O)=O)CC2)cc1	none
CCOC(=O)c1nn(-c2ccc(C)cc2)c(=O)cc1OCC(=O)Nc1cccc(OC)c1	D1 antag -58.5
CCCCNC(=O)CSc1nc2cc3c(cc2c(=O)n1CCCCCC(=O)NCc1ccc(OC)cc1)OCO3	none (no result: D3 antag)
N/C(=N/O)C(c1ccccc1)c1ccccc1	D1 antag -44.2
COC(=O)c1ccc(COn2nnc3ccccc32)cc1	Chronic BCR inh inconclusive, D1 antag -35
CCCCN(C)c1ncnc2c1cnn2-c1cccc(Cl)c1	Chronic BCR inh inconclusive (no result: D3 antag)
Cc1cccc(N2CCN(Cc3ccc(Br)o3)CC2)c1C	D3 antag -56
Cc1ccc(NC(=O)CSc2nnc(-c3ccncc3)n2N)cc1C	D3 antag -70
O=C(COc1ccccc1)Nc1nn[nH]n1	none
O=C(CBr)N1CCc2ccccc2C(c2ccccc2)C1 (configuration not stated)	Chronic BCR inh inconclusive
CC(C)c1ccc(NC(=O)COc2ccccn2)cc1	D1 antag -91
Cc1ccccc1CNC(=O)C1CCN(c2nnc(-n3c(C)ccc3C)s2)CC1	none (no result: D3 antag, Chronic BCR inh)
CN(C)C(=O)c1ccc(S(=O)(=O)NCc2ccccc2Cl)s1	none (no result: D3 antag, Chronic BCR inh)
CC(C)(C)n1ncc2c(=O)n(CC(=O)NCc3ccccc3)cnc21	none
Cc1[nH]c(=O)[nH]c(=O)c1C1N2CC3(C(C)C)CN1CC(C(C)C)(C2)C3=O (configuration not stated)	none (no result: D3 antag, Chronic BCR inh)
COc1ccc(CN2C(=O)C(C)Nc3ncnc(N4CCc5ccccc5C4)c32)cc1 (configuration not stated)	none (no result: D1 ag, Chronic BCR inh, D1 antag, D1 potentiator)
O=C(c1ccccc1)c1ccc2c(c1)OCCCO2	Chronic BCR inh inconclusive, D1 antag -40
COc1ccc(/C=N/NC(=O)c2cccc([N+](=O)[O-])c2)cc1OS(=O)(=O)c1ccc(C)cc1	D3 antag inconclusive
COCCCn1c(SCc2ccccc2)nc2cc(OC)c(OC)cc2c1=N	DRD3 agonist 31 (no result: D1 ag, D1 antag, D1 potentiator)
O=C(COc1ccccc1O)Nc1ccc(Cl)cc1	Chronic BCR inh inconclusive, D1 antag -36
Cc1ccc(C2Nc3ccccc3-n3c(-c4ccccc4)c4c(=O)n(C)c(=O)n(C)c4c32)cc1 (configuration not stated)	none (no result: D3 antag, Chronic BCR inh)
Oc1ccc2ccccc2c1C=Nc1ccc(N2CCOCC2)cc1	D1 ag 52, Chronic BCR inh inconclusive
Cc1ccc(N2CCN(Cc3nnc(-c4ccccc4F)o3)CC2)c(C)c1	D1 antag -50 (no result: D3 antag, Chronic BCR inh)
CC(C)Sc1ncc(Cl)c(C(=O)Nc2nc3ccc(S(C)(=O)=O)cc3s2)n1	none (no result: D3 antag, Chronic BCR inh)
O=C(NCCSCc1c(F)cccc1Cl)c1ccco1	D1 antag -33
COc1ccc(CNCc2ccco2)cc1OCc1ccccc1	D1 ag 44
CCCCNC(=O)C1CCCN(S(=O)(=O)CCC)C1 (configuration not stated)	D1 antag -32 (no result: D3 antag)
CC(NC(=O)OCc1ccccc1)c1ccccc1 (configuration not stated)	none (no result: D1 ag, Chronic BCR inh, D1 antag, D1 potentiator)
